Many of the other results were omitted from the sample, so hits are more common in it than they were.
fixLJ activator = activators of Burkholderia fixLJ two-component system, primary screen, B. multivorans, GFP reporter; 0.3% of 29,000 active; B. multivorans fixK-promoter GFP reporter, 18 h; active compounds read high; z-score (no concentration beside the values);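 active = replicate mean overnight rise in green fluorescent reporter signal, 3 or more SD over negative controls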
* hit, by the source's call.

SMILES | fixLJ activator
COc1ccc(OC)c(NC2=C(c3ccccc3)C(=O)c3ccccc32)c1 | -0.05
Cc1ccc(CNC(=O)c2ccc(Cn3c(=O)c4ccccc4n(CC(=O)Nc4c(C)cc(C)cc4C)c3=O)cc2)cc1 | -0.52
Cc1ccc(S(=O)(=O)c2nc(-c3ccco3)oc2SCc2ccccc2Cl)cc1 | 0.63
COC(=O)C1CC(NC(=O)Cc2ccc(OC)c(C)c2)CN1C (centres undefined) | -1.2
COc1cc(NC(=O)c2cc(-c3ccc4c(c3)OCO4)on2)cc(OC)c1OC | 3.7*
COC(=O)Cc1c(C)c2ccc3c(c2oc1=O)CN(Cc1ccc(C)cc1)CO3 | 1.4
Cc1ccc(C)c(N2CCN(C3=C(c4ccccc4)C(=O)c4ccccc43)CC2)c1 | 0.03
CCCCN(C)CCCNC(=O)Cn1ncc2c3ccccc3n(Cc3cccc(Cl)c3)c2c1=O | 6.4*
COc1cc(Cl)c(C)cc1Nc1nc2ccccc2nc1NS(=O)(=O)c1ccccc1 | 3.4*
O=C(Cn1ncc2c3ccccc3n(Cc3ccccc3)c2c1=O)N1CCCCCC1 | -2.6
Cc1nn(C)c(C)c1CCC(=O)NCC1(c2cccc(F)c2)CCOCC1 | -0.73
COc1ccc(CN2CC[C@@]3(C(=O)O)CCCN(C)[C@H]3C2)cc1Cl | -0.64
CCCn1cc(C(=O)NCC2(c3cccc(F)c3)CCOCC2)c(C)n1 | -0.34
CC(CNC(=O)CN1CCN(c2ncccn2)CC1)Oc1cccnc1 (centres undefined) | -0.31
CC(=O)c1cc(-c2nc(Cn3cncn3)nn2C2CCCCC2)n[nH]1 | -1.1
Cc1ccccc1C1(CC(=O)NCc2nonc2C)CCOC(C)(C)C1 (centres undefined) | 0.26
O=C(CN1CCCCC1)NC1COCC1Cc1ccnc2ccccc12 (centres undefined) | -0.81
CN(CCc1ccccn1)c1ncccc1CNC(=O)CN1CCOC1=O | 1.3
O=C(Cn1ncc2c3ccccc3n(Cc3ccc(Cl)cc3)c2c1=O)NCCCc1ccccc1 | 1.3
O=C(CCC(=O)c1ccc(F)cc1)NCCc1nc2c(s1)CCC2 | -0.54
COc1ccc(Nc2nc3ccccc3nc2NS(=O)(=O)c2ccc(C)cc2)c(OC)c1 | -0.4
O=C(c1cccc2ccccc12)N1CCN(CCO)C2CS(=O)(=O)CC21 (centres undefined) | -0.51
O=C(Cn1cccn1)NCC1CCN(c2ncccn2)CC1 | -2
COc1ccc(CN2COc3ccc4c(-c5ccccc5)cc(=O)oc4c3C2)cc1 | 3.7*
COCCN1CC2(CCC1=O)CCN(C(=O)CCn1cccn1)CC2 | -1.3
SMILES | fixLJ activator
C=CCNCC1(O)CCCN(CCCc2ccccc2)C1=O (centres undefined) | -1.8
COc1ccc(-c2nn(-c3ccccc3)cc2C(=O)Nc2ccccc2OC)cc1 | 4.6*
O=C(CCc1cc(Cl)no1)NCCc1noc(C2CCCO2)n1 (centres undefined) | -0.41
O=c1oc2c3c(ccc2c2ccccc12)OCN(Cc1cccc(Cl)c1)C3 | -0.72
Cc1nccn1CC(=O)N1CCCN(C(=O)CC2CCc3ccccc32)CC1 (centres undefined) | -2.7
CCOc1ccc(-c2nn(-c3ccc(F)cc3)c3c2cnc2ccc(F)cc23)cc1 | -1.6
Cc1ccc(CN2COc3ccc4c(-c5ccccc5)cc(=O)oc4c3C2)cc1 | -0.47
COc1ccc(C2=C(Nc3ccc(Br)c(C)c3)c3ccccc3C2=O)cc1 | 3.1*
CCc1ccc2occ(CC(=O)Nc3nnc(SC)s3)c2c1 | -0.26
O=C(Cn1ncc2c3ccccc3n(Cc3cccc(Cl)c3)c2c1=O)N1CCCCCC1 | 8.7*
Cc1ccc2nc(C)cc(C(=O)NC(CC(C)C)c3ncnn3C)c2c1 (centres undefined) | -1.1
Cn1c(=O)c2nc3ccc(NC(=O)C(F)(F)F)cc3nc2n(C)c1=O | 14*
CSCCC(=O)N1CCC2(C1)C(=O)N(CC(N)=O)c1ccccc12 (centres undefined) | -0.54
Cc1cc(C)cc(NC2=C(c3ccccc3)C(=O)c3ccccc32)c1 | 4*
Cc1cccc(NC(=O)CCS(=O)(=O)c2cc(Br)cc3c2N(C(=O)C2CC2)CC3)c1C | 0.77
Cn1nc2n(c1=O)CC(c1nc(-c3ccccc3)nn1CCO)CC2 (centres undefined) | -0.1
CCC(C)Sc1oc(-c2ccco2)nc1S(=O)(=O)c1ccc(C)cc1 (centres undefined) | 5.5*
Cn1ccc(NC(=O)CN2CCC(C(O)c3nccn3C)CC2)n1 (centres undefined) | -0.18
O=C(CCc1nc2ccc(F)cc2[nH]1)NC1COC2C(O)COC12 (centres undefined) | 1.8
CSc1ccc(CC(=O)NC2CCN(CC(N)=O)CC2)cc1 | -1.1
COc1ccccc1-c1nc(S(=O)(=O)c2ccc(Cl)cc2)c(N2CCCCCC2)o1 | -0.45
COC1CCC[C@@]12CCCN(C(=O)Cn1c(=O)oc3ccccc31)C2 (some centres undefined) | -1.5
CC(C)Cc1cc(C(=O)NCC2CCN(C(=O)c3cc(C#N)c[nH]3)CC2)n[nH]1 | 2
